# Source: PubChem BioAssay
# Values joined by “and” are separate entries in the source; they are usually repeats but may differ in a detail not shown here. Equal values may be shown once. Active and inactive are the calls of the source.
# Legend:
# [1] = system: Plasmodium falciparum Sir2 (PF13_0152, Sir2A); experiment: pfSir2 binders on small-molecule microarrays, primary screen, biochemical, small-molecule microarray, 635 nm fluorescence (AID 1098); settings: small-molecule microarray binding, fluorescence 635 nm; higher = more signal;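 note: score merges spot fluorescence intensity with its signal-to-noise ratio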
# [2] = small-molecule microarray binders of probe aDKK1, primary screen, biochemical, biotinylated probe, 635/667 nm fluorescence (AID 1099); settings: higher = more signal;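 note: score merges 667nm spot fluorescence with signal to noise across triplicate slides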
# [3] = small-molecule microarray binders of probe aCHRDL2, primary screen, biochemical, biotinylated probe, 635/667 nm fluorescence (AID 1100); settings: higher = more signal
# [4] = splicing luciferase reporter signal modulators, primary screen, spliceosome inhibition project, cell-based, HEK293, splice +/- reporter (AID 1101); settings: luminescence, 24 h, higher = more signal, called active from +8 up or from −8 down;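 note: HEK293 cells carrying a splicing-competent luciferase reporter gene; test concentration not given here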
# [5] = target: Fibroblast growth factor 10 (Homo sapiens) (UniProt O15520); experiment: FGF10 binders on small-molecule microarrays, primary screen, biochemical, small-molecule microarray, 635 nm fluorescence (AID 1102); settings: FGF10 binding, fluorescence 635 nm, higher = more signal
# Sequence of Fibroblast growth factor 10 (Homo sapiens) (O15520 whole entry, looked up): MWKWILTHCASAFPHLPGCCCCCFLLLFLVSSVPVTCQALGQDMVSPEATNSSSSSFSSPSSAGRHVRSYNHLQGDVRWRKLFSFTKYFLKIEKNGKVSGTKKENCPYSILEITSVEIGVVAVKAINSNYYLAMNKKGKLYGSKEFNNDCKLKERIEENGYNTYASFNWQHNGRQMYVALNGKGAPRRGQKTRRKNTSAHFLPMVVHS
# [6] = system: glycogen synthase kinase-3 (GSK3A per assay name; protocol says GSK3B); experiment: GSK3 binders on small-molecule microarrays, primary screen, biochemical, small-molecule microarray, 635 nm fluorescence, GSK3A (AID 1103); settings: small-molecule microarray binding, fluorescence 635 nm; higher = more signal; note: the record names both GSK3A and GSK3B
# [7] = target: Epidermal growth factor receptor (Homo sapiens) (UniProt P00533); experiment: EGFR binders on small-molecule microarrays, primary screen, biochemical, small-molecule microarray, 635 nm fluorescence (AID 1104); settings: EGFR binding, higher = more signal;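 note: score merges 667 nm emission intensity with spot signal to noise over triplicate slides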
# Sequence of Epidermal growth factor receptor (Homo sapiens) (P00533 whole entry, looked up): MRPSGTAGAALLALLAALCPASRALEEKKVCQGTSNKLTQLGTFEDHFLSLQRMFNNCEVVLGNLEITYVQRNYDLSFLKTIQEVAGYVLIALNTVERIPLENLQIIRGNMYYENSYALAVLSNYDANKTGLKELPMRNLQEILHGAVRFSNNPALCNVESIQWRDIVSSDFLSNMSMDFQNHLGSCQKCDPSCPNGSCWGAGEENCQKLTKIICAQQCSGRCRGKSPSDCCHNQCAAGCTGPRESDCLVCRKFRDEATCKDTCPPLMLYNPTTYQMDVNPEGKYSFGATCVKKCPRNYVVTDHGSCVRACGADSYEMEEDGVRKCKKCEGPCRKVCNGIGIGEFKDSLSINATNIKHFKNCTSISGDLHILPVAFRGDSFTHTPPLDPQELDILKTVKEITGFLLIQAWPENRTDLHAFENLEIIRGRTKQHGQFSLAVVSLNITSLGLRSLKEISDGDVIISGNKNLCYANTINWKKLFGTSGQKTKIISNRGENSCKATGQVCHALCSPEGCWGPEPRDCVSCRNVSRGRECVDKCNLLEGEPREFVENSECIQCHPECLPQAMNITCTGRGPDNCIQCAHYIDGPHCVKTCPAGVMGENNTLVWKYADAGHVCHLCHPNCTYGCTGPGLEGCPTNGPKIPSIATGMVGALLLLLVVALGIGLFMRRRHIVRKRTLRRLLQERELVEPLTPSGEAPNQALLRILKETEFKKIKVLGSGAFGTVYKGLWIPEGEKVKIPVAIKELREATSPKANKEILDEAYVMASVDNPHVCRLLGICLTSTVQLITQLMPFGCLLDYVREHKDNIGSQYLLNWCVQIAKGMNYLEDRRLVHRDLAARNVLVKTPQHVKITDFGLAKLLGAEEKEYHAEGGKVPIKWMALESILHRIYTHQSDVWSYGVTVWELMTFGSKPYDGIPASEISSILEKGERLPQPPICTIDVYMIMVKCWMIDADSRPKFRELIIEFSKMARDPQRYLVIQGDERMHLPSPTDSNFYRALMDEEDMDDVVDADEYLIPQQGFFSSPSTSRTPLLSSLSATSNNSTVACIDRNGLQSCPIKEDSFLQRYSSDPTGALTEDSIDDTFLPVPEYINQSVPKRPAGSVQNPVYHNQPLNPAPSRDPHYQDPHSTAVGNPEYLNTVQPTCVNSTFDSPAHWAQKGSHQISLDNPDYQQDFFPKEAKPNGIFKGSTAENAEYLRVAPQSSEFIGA
# [8] = target: Follistatin-related protein 3 (Homo sapiens) (UniProt O95633); experiment: FSTL3 binders on small-molecule microarrays, primary screen, biochemical, small-molecule microarray, 635 nm fluorescence (AID 1105); settings: FSTL3 binding, higher = more signal;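 note: score merges emission near 667 nm and signal to noise per printed spot across three slides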
# Sequence of Follistatin-related protein 3 (Homo sapiens) (O95633 whole entry, looked up): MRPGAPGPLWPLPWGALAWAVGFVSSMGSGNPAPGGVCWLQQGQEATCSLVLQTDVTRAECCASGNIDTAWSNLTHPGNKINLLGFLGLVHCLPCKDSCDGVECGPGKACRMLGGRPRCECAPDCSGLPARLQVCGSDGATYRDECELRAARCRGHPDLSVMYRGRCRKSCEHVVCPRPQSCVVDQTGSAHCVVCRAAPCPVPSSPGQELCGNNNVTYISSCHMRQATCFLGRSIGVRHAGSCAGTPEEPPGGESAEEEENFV
# [9] = target: Dickkopf-related protein 1 (Homo sapiens) (UniProt O94907); experiment: DKK1 binders on small-molecule microarrays, primary screen, biochemical, small-molecule microarray, 635 nm fluorescence scan (AID 1106); settings: DKK1 binding, higher = more signal;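 note: score merges emission near 667 nm with signal to noise over three replicate slides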
# Sequence of Dickkopf-related protein 1 (Homo sapiens) (O94907 whole entry, looked up): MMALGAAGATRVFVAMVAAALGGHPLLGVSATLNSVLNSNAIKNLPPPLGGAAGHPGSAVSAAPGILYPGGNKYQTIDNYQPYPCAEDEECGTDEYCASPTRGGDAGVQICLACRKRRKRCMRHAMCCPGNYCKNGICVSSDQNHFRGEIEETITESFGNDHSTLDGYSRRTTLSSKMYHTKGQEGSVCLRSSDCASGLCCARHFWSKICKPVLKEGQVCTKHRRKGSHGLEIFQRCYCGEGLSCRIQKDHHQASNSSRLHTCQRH
# [10] = system: Inhibin beta A chain (activin A); experiment: INHBA (activin A) binders on microarrays, primary screen, biochemical, small-molecule microarray, 635 nm fluorescence scan (AID 1107); settings: small-molecule microarray binding, higher = more signal;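 note: mouse activin A protein probed at 4.33 µg/mL on printed slides; score merges bound-protein fluorescence near 667 nm with spot signal-to-noise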
# [11] = system: Human papillomavirus type 1a protein E7 (residues 44-93); experiment: HPV1a E7 fragment binders on microarrays, primary screen, biochemical, small-molecule microarray, residues 44-93, 635 nm fluorescence (AID 1108); settings: small-molecule microarray binding, fluorescence 635 nm; higher = more signal;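 note: E7 fragment applied at 1 µg/mL in TBST for 1 h at 4 C; score combines spot fluorescence with its signal to noise ratio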
# [12] = modulators of HCV replicon luciferase signal, primary screen, HCV replication inhibitor project, Huh7 cells, luciferase reporter (AID 1109); settings: 48 h, higher = more signal;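 note: huh7 hepatoma cells harbouring a luciferase neomycin HCV replicon reporter; luciferase luminescence as measure of HCV replicon replication; test concentration not given here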
# [13] = target: Left-right determination factor 2 (Homo sapiens) (UniProt O00292); experiment: LEFTY2 binders on small-molecule microarrays, primary screen, biochemical, small-molecule microarray, 635 nm fluorescence scan (AID 1110); settings: LEFTY2 binding, higher = more signal
# Sequence of Left-right determination factor 2 (Homo sapiens) (O00292 whole entry, looked up): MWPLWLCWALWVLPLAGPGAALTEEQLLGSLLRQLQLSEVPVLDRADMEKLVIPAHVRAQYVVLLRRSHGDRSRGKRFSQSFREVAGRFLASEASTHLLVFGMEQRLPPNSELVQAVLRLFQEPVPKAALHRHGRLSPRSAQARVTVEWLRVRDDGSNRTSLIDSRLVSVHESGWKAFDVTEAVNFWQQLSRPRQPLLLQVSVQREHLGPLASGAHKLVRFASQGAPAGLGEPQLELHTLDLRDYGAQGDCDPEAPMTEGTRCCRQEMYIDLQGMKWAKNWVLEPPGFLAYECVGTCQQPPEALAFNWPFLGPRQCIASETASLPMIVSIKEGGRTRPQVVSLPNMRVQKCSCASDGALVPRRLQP
# [14] = target: Calmodulin-1 (Homo sapiens) (UniProt P0DP23); experiment: CALM1 binders on microarrays, EGTA buffer, profiling panel, biochemical, small-molecule microarray, Cy5-labelled CALM1 (AID 1111); settings: Cy5-CALM1 binding fluorescence, higher = more signal;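 note: labelled calmodulin applied in Tris saline Tween buffer holding calcium plus EGTA and DTT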
# [15] = target: Calmodulin-1 (Homo sapiens) (UniProt P0DP23); experiment: calcium-bound CALM1 binders on microarrays, profiling panel, artefact control for SMM control-protein annotation, biochemical, small-molecule microarray, Cy5-labelled CALM1, plus calcium (AID 1112); settings: Cy5-CALM1 binding fluorescence, higher = more signal;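 note: score merges spot fluorescence with signal to noise from triplicate slides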
# [16] = small-molecule microarray binders of probe aWnt5a, primary screen, biochemical, biotinylated probe, 635/667 nm fluorescence (AID 1113); settings: higher = more signal;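 note: score merges 667 nm fluorescence intensity with signal-to-noise per printed feature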
# [17] = small-molecule microarray binders of probe aShh, primary screen, biochemical, biotinylated probe, 635/667 nm fluorescence (AID 1114); settings: higher = more signal;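 note: probe is biotin-labelled aShh protein from a stem cell growth factor screen; measures binding of labelled protein to compounds printed on the slide; score merges feature fluorescence at 667 nm with signal-to-noise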
# [18] = small-molecule microarray binders of probe aNog, primary screen, biochemical, biotinylated probe, 635/667 nm fluorescence (AID 1115); settings: higher = more signal;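 note: probe is biotinylated aNog protein used at 0.15 µg/mL for 1 h at 4 C; z-score combines 667 nm fluorescence of each spot with its signal to noise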
# [19] = target: Torsin-1A-interacting protein 1 (Homo sapiens) (UniProt Q5JTV8); experiment: LAP1 binders from COS7 cell lysate, primary screen, small-molecule microarray, 635/667 nm fluorescence (AID 1116); settings: COS7-hLAP1 lysate binding, 635 nm fluorescence, higher = more signal
# Sequence of Torsin-1A-interacting protein 1 (Homo sapiens) (Q5JTV8 whole entry, looked up): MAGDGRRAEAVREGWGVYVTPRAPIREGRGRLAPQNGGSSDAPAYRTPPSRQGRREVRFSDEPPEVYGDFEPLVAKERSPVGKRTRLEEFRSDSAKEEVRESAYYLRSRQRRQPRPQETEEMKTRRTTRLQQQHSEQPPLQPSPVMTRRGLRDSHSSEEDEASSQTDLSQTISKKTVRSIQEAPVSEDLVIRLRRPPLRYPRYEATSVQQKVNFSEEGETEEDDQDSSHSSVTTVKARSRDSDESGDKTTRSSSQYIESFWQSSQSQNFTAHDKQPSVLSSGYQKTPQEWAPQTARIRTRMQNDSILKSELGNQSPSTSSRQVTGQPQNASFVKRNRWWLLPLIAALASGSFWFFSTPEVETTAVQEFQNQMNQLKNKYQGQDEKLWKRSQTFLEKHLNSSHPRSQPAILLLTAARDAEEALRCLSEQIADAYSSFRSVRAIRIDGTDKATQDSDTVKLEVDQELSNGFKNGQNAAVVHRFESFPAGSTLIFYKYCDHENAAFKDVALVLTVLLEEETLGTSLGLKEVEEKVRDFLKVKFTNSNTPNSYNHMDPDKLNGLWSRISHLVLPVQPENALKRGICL
# [20] = target: Alpha-bungarotoxin (Bungarus multicinctus) (UniProt P60615); experiment: alpha-bungarotoxin binders on microarray, profiling panel, artefact control for SMM control protein annotation, biochemical, small-molecule microarray, Alexa647 label, 635/667 nm fluorescence (AID 1117); settings: alpha-BTX-A647 binding fluorescence, higher = more signal
# Sequence of Alpha-bungarotoxin (Bungarus multicinctus) (P60615 whole entry, looked up): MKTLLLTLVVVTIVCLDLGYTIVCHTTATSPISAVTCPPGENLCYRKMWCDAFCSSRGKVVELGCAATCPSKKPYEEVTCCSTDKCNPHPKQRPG
SMILES,composite z-score [1],composite z-score [2],composite z-score [3],z-score [4],composite z-score [5],composite z-score [6],composite z-score [7],composite z-score [8],composite z-score [9],composite z-score [10],composite z-score [11],z-score [12],composite z-score [13],composite z-score [14],composite z-score [15],composite z-score [16],composite z-score [17],composite z-score [18],composite z-score [19],composite z-score [20]
C=C[C@@H](OC)[C@H](O)c1ccc(O)c(F)c1,0.767 and -0.815,-0.324 and -0.472,0.576 and 0.268,-0.668 (inactive) and -2.09 (inactive),-1.19 and -1.46,-1.5 and -1.29,-1.59 and -0.277,-2.7 and -1.75,-1.37 and -0.856,-2.04 and -0.759,-0.829 and -1.4,0.0695 and 0.896,-1.68 and -1.07,-0.692 and -1.45,-0.898 and -1.11,-0.328 and -0.268,-0.0553 and -0.0709,-0.564 and -0.908,-0.104 and -0.362,-1.14 and -0.617
COC(=O)C1=C(C)N(Cc2ccccc2)C2=C(C(=O)c3ccccc3)[C@H](c3ccccc3)[C@@](O)(C(=O)OC)C(=O)N2[C@@H]1c1ccccc1,0.419 and 0.36,-0.0581 and -0.208,-0.178 and -0.433,-1.7 (inactive) and 0.839 (inactive),0.654 and 0.495,0.739 and 0.519,0.392 and 0.353,0.626 and 0.53,0.638 and 0.349,-0.0471 and -0.0052,1.15 and 0.774,-2.05 and 0.964,0.32 and 0.577,0.046 and -0.136,-0.373 and -0.51,-0.176 and -0.1,-0.137 and -0.0626,-0.31 and 0.0197,0.202 and 0.17,-0.115 and -0.0752
C=C[C@@H](C)[C@@H](O)c1ccc(O)c2ccccc12,1.02 and -0.0966,-0.419 and -0.315,0.238 and 0.216,0.591 (inactive) and -0.814 (inactive),-0.665 and -0.654,-1.52 and -0.746,-0.815 and -1.04,-0.961 and -0.644,-0.598 and 0.088,0.936 and 0.89,-0.719 and -0.288,-1.55 and -2.15,-1.21 and -0.861,-0.878 and -0.992,-0.36 and -0.903,-0.146 and -0.236,0.23 and -0.214,-0.337 and -0.411,-0.802 and 0.0066,-1.29 and 1.65
C=CCN(CCCC)C(=O)C1N(C(C)(C)CO)C(=O)C2C(C(=O)O)C3C=CC21O3 (stereo not given),0.645 and 0.0697,-0.188 and -0.123,0.717 and 0.644,0.395 (inactive) and 0.383 (inactive),-1.84 and -0.834,-2.07 and -1.67,-1.97 and -1.42,-2 and -2.8,-2.4 and -1.9,-3.85 and -3,-1.32 and -1.36,-0.299 and 0.145,-3.24 and -2.31,-0.742 and -0.335,1.1 and 0.491,-0.297 and -0.169,-0.0626 and -0.23,-0.0094 and 0.125,-1.24 and -2.03,-1.41 and -0.821
O=C1C[C@]2(c3ccc([N+](=O)[O-])cc3)C(=O)N(Cc3ccccc3)c3cc(CO)ccc3[C@H]2N1C1CCCCC1,-0.179 and 0.678,-0.153 and 1.26,-0.0948 and 0.78,0.0261 (inactive) and -0.478 (inactive),-0.225 and 0.994,1.11 and -0.148,0.079 and 0.291,0.413 and -0.017,-0.0921 and 0.434,0.4 and 0.359,0.986 and 0.622,-0.107 and -2.97,-1.1 and 0.586,-0.135 and 1.19,-0.195 and 0.163,-0.0546 and -0.0556,0.0611 and 0.393,-0.262 and 0.344,0.395 and -0.136,0.0277 and -0.0515
C=CCN(Cc1ccccc1)C(=O)C1N(c2c(Cl)cccc2CO)C(=O)C2C(C(=O)O)C3C=CC21O3 (stereo not given),-1.57 and -0.0019,0.059 and 0.175,0.845 and 1.19,-2.02 (inactive) and -0.804 (inactive),-0.944 and -1.32,-1.84 and -1.45,-1.91 and -1.77,-1.61 and -2.46,-2.28 and -1.9,-0.934 and -2.5,-2.6 and -0.99,-0.431 and -0.961,-3.36 and -2.65,-0.998 and -0.846,0.686 and 0.031,-0.215 and -0.291,-0.221 and -0.0866,-0.261 and -0.281,-0.74 and -0.831,-2.7 and -1.89
CO[C@H]1COC(=O)CC=C[C@@H](C)COC(=O)[C@H](CCSC)NC(=O)CC=C[C@@H]1C,0.536 and 0.111,-0.51 and -0.591,-1.59 and -2.05,0.191 (inactive) and -0.244 (inactive),1.12 and 1.16,1.29 and 1.3,1.28 and 1.69,1.57 and 1.49,2.29 and 2.22,0.626 and -0.119,-0.467 and -0.849,-0.0216 and -0.567,1.6 and 1.71,-0.957 and -2.78,-1.75 and -3.46,-0.136 and -0.197,-0.138 and -0.34,-0.385 and -0.754,0.995 and 0.363,-0.933 and -1.69
C=CC[C@@H](O)c1ccc(O)c2ccccc12,1.35 and 1.41,-0.05 and -0.227,-0.0013 and -0.333,-0.879 (inactive) and 3.08 (inactive),0.991 and 1.34,0.797 and 1.25,1.33 and 1.15,1.2 and 1.43,0.817 and 1.14,1.38 and 0.954,0.837 and 1.21,-1.89 and -2.65,0.723 and 0.901,-1.52 and -0.403,-1.59 and -1.41,-0.101 and -0.0704,0.296 and -0.0553,-0.369 and -0.55,0.848 and 0.0091,2.05 and 1.17
C=CCN(C(=O)C1N(c2c(Cl)cccc2CO)C(=O)C2C(C(=O)O)C3C=CC21O3)C(C)(C)C (stereo not given),0.769 and -1.57,-0.525 and -0.241,-0.269 and 0.798,-0.859 (inactive) and -1.07 (inactive),-0.788 and -1.43,-1.39 and -0.911,-1.85 and -0.913,-0.332 and 0.322,-2.02 and -2.22,-0.918 and -0.985,-0.375 and -1.73,-0.892 and -0.519,-2.64 and -2.81,-0.68 and -0.347,-0.0519 and 0.673,-0.334 and -0.28,-0.544 and -0.123,0.793 and -0.124,-0.879 and -1.71,-1.09 and -1.44
CCCC[C@@H]1CN2[C@@H](CC[C@@H](C)[C@@H]2c2ccc(Br)cc2)C(=O)O1,0.469 and 0.883,-0.13 and -0.277,-0.455 and -0.254,0.33 (inactive) and 0.758 (inactive),0.979 and 0.906,0.521 and 0.0677,0.183 and -0.121,0.516 and 0.351,0.272 and 0.136,0.488 and -0.0019,1.27 and 1.07,-1.44 and -0.195,0.379 and 0.292,0.0614 and 0.32,-0.242 and -0.217,-0.152 and -0.13,0.0756 and -0.0553,-0.198 and 0.121,0.0865 and -0.0158,0.439 and 0.105
